The record followed here is the supplement of paper PMC8728848.

The entries come from a sample that favours the strongest signals as a whole.

Holding throughout (test): glycan array binding signal (z-score within array); higher = stronger binding
Holding throughout (settings): glycan notation: IUPAC condensed, linker removed

In assay [1] the target is Fuc(a1-2)Gal(b1-4)GlcNAc. The method, boiled down:
(§1)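 Glycan array binding is given as a within-array Z-score, which can be read as non-binding when negative. The arrays, 3228 of them, came from the Consortium for Functional Glycomics database and were retained only where the protein sequence was available. Z-scores were averaged across arrays of the same protein sequence at different concentrations or buffers and across linkers.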

In assay [2] the target is Gal(b1-3)GalNAc(b1-4)[Neu5Ac(a2-3)]Gal(b1-4)Glc. In short, it runs like this: as §1
Assay [3] concerns the target Gal(b1-3)[Fuc(a1-4)]GlcNAc. In short, it runs like this:
as §1

In assay [4] the target is Gal(b1-3)[GlcNAc(b1-6)]GalNAc. In short, it runs like this:
as §1

Assay [5] deals with Gal(b1-4)GlcNAc(b1-3)Gal(b1-4)GlcNAc(b1-3)Gal(b1-4)GlcNAc. In short, it runs like this:
as §1

Assay [6] concerns the target Gal(b1-4)GlcNAc(b1-6)[Gal(b1-3)]GalNAc. The method, boiled down: as §1
Assay [7] has as its target Gal3S(b1-4)Glc6S. The method, boiled down:
as §1

Assay [8] deals with Gal3S(b1-4)GlcNAc6S. The method, boiled down:
as §1

Assay [9] addresses Gal3S6S(b1-4)GlcNAc. The method, boiled down: as §1
The target in assay [10] is Gal3S6S(b1-4)GlcNAc6S. The method, boiled down:
as §1

The target in assay [11] is Gal6S(b1-4)Glc6S. The method, boiled down: as §1
Assay [12] concerns the target GlcNAc(b1-6)Gal(b1-4)GlcNAc. The method, boiled down: as §1
Assay [13] concerns the target Man(a1-2)Man(a1-2)Man(a1-3)Man. In short, it runs like this: as §1
For assay [14], the target named is Neu5Ac(a2-3)Gal(b1-3)GlcNAc6S. In short, it runs like this: as §1
Assay [15] addresses Neu5Ac(a2-3)Gal(b1-4)GlcNAc. In short, it runs like this: as §1
In assay [16] the target is Neu5Ac(a2-3)Gal(b1-4)[Fuc(a1-3)]GlcNAc(b1-3)Gal(b1-4)GlcNAc. In short, it runs like this:
as §1

Assay [17] concerns the target Neu5Ac(a2-3)[GalNAc(b1-4)]Gal(b1-4)Glc. In short, it runs like this:
as §1

In assay [18] the target is Neu5Ac(a2-3)[Neu5Ac(a2-6)]GalNAc. The method, boiled down: as §1
The target in assay [19] is Neu5Ac(a2-8)Neu5Ac. In short, it runs like this:
as §1

The target in assay [20] is Fuc(a1-4)GlcNAc. The method, boiled down:
as §1

In assay [21] the target is Gal(b1-2)Gal. In short, it runs like this: as §1
The target in assay [22] is Gal(b1-3)Gal. In short, it runs like this: as §1
For assay [23], the target named is Gal(b1-3)[Neu5Ac(a2-6)]GlcNAc. The method, boiled down: as §1
In assay [24] the target is Gal3S(b1-3)[Fuc(a1-4)]GlcNAc. The method, boiled down:
as §1

For assay [25], the target named is Gal4S6S(b1-4)GlcNAc. The method, boiled down: as §1
The target of assay [26] is GlcA(b1-3)Gal. In short, it runs like this:
as §1

In assay [27] the target is GlcNAc(b1-3)Gal(b1-4)GlcNAc(b1-3)Gal(b1-4)GlcNAc. The method, boiled down: as §1
In assay [28] the target is GlcNAc(b1-4)[GlcNAc(b1-6)]GalNAc. The method, boiled down:
as §1

Assay [29] concerns the target Kdn(a2-3)Gal(b1-3)GlcNAc. In short, it runs like this:
as §1

Assay [30] concerns the target Man(a1-2)Man(a1-2)Man(a1-3)[Man(a1-2)Man(a1-6)[Man(a1-3)]Man(a1-6)]Man(b1-4)GlcNAc(b1-4)GlcNAc. The method, boiled down: as §1
Assay [31] deals with Man(a1-2)Man(a1-3)[Man(a1-2)Man(a1-6)]Man. In short, it runs like this:
as §1

The target of assay [32] is Man(b1-4)GlcNAc. In short, it runs like this: as §1
For assay [33], the target named is Neu5Ac(a2-3)Gal(b1-3)GlcNAc. In short, it runs like this:
as §1

Assay [34] addresses Neu5Ac(a2-3)Gal(b1-3)[Neu5Ac(a2-6)]GalNAc. In short, it runs like this: as §1
In assay [35] the target is Neu5Ac(a2-3)Gal(b1-4)[Fuc(a1-3)]GlcNAc(b1-3)Gal(b1-4)[Fuc(a1-3)]GlcNAc(b1-3)Gal(b1-4)[Fuc(a1-3)]GlcNAc. In short, it runs like this: as §1
Assay [36] deals with Neu5Ac(a2-6)GalNAc. The method, boiled down: as §1
Assay [37] addresses Neu5Ac(a2-8)Neu5Ac(a2-8)Neu5Ac. In short, it runs like this: as §1
Assay [38] concerns the target Fuc(a1-2)Gal6S(b1-4)GlcNAc. The method, boiled down: as §1
Assay [39] concerns the target Fuc(a1-3)[Gal3S(b1-4)]Glc. In short, it runs like this: as §1
Assay [40] concerns the target Gal(a1-3)Gal(b1-3)Glc. In short, it runs like this:
as §1

Assay [41] deals with Gal(a1-4)GlcNAc. In short, it runs like this:
as §1

Assay [42] deals with Gal(a1-6)Glc. The method, boiled down: as §1
The target of assay [43] is Gal(b1-3)GalNAc(b1-3)Gal(b1-4)GlcNAc. In short, it runs like this:
as §1

Assay [44] addresses Gal(b1-4)GlcNAc(b1-2)Man(a1-3)[Gal(b1-4)GlcNAc(b1-2)Man(a1-6)]Man(b1-4)GlcNAc(b1-4)GlcNAc. The method, boiled down:
as §1

In assay [45] the target is Gal3S(b1-4)GlcNAc. In short, it runs like this:
as §1

Assay [46] concerns the target GalNAc(b1-3)Gal(a1-4)Gal(b1-4)GlcNAc. In short, it runs like this:
as §1

For assay [47], the target named is Glc(b1-4)Glc. The method, boiled down: as §1
Assay [48] addresses GlcNAc(b1-4)GlcNAc(b1-4)GlcNAc(b1-4)GlcNAc(b1-4)GlcNAc(b1-4)GlcNAc. The method, boiled down: as §1
Assay [49] has as its target Man(a1-3)[Man(a1-6)]Man(b1-4)GlcNAc(b1-4)GlcNAc. In short, it runs like this: as §1
Assay [50] has as its target Neu5Ac(a2-3)Gal(b1-3)GalNAc. The method, boiled down: as §1
Assay [51] has as its target Neu5Ac(a2-3)Gal(b1-4)GlcNAc(b1-3)Gal(b1-4)GlcNAc. The method, boiled down: as §1
Assay [52] deals with Neu5Ac(a2-3)Gal(b1-4)GlcNAc(b1-6)[Gal(b1-3)]GalNAc. In short, it runs like this: as §1
Assay [53] concerns the target Neu5Ac(a2-3)Gal(b1-4)GlcNAc6S. The method, boiled down:
as §1

The target of assay [54] is Neu5Ac(a2-3)Gal(b1-4)[Fuc(a1-3)]GlcNAc(b1-3)Gal. The method, boiled down:
as §1

The target of assay [55] is Neu5Ac(a2-8)Neu5Ac(a2-3)Gal(b1-4)Glc. The method, boiled down:
as §1

Assay [56] addresses Neu5Ac(a2-8)Neu5Ac(a2-3)[GalNAc(b1-4)]Gal(b1-4)Glc. In short, it runs like this: as §1
Assay [57] concerns the target Neu5Gc(a2-3)Gal(b1-3)GlcNAc. In short, it runs like this: as §1

B1: TREM-2 (Mus musculus), Q99NH8 (protein)
chain: MGPLHQFLLLLITALSQALNTTVLQGMAGQSLRVSCTYDALKHWGRRKAWCRQLGEEGPCQRVVSTHGVWLLAFLKKRNGSTVIADDTLAGTVTITLKNLQAGDAGLYQCQSLRGREAEVLQKVLVEVLEDPLDDQDAGDLWVPEESSSFEGAQVEHSTSRNQETSFPPTSILLLLACVLLSKFLAASILWAVARGRQKPGTPVVRGLDCGQDAGHQLQILTGPGGT
In the case of B1, the “glycan array binding signal (z-score)” value in assay [1] was -0.407; in [2], -0.342; in assay [3] it was -0.368; in [4] it was -0.349; in assay [5] it was -0.287; in assay [6], -0.354. The “glycan array binding signal (z-score)” value was 4.24 in assay [7]; 4.02 in assay [8]; 4.4 in assay [9]; 4.74 in assay [10]; 3.17 in [11]; -0.382 in assay [12]. The “glycan array binding signal (z-score)” value in assay [13] is -0.305; in assay [14], -0.078; in assay [15], -0.391; in [16], -0.043; in [17] it was -0.373; in assay [18], 0.289. Besides, the “glycan array binding signal (z-score)” value in assay [19] was -0.304.

B2: Dectin-1 CTLD (Mus musculus), Q6QLQ4 (protein)
chain: MKYHSHIENLDEDGYTQLDFSTQDIHKRPRGSEKGSRAPSSPWRPIAVGLGILCFVVVVVAAVLGALAFWRHNSGRNPEEKDNFLSRNKENHKPTESSLDEKVAPSKASQTTGGFSQSCLPNWIMHGKSCYLFSFSGNSWYGSKRHCSQLGAHLLKIDNSKEFEFIESQTSSHRINAFWIGLSRNQSEGPWFWEDGSAFFPNSFQVRNTVPQESLLHNCVWIHGSEVYNQICNTSSYSICEKEL
Consider B2, for which the “glycan array binding signal (z-score)” value in assay [1] was -0.083; in [20] it was -0.141; in [21] it was -0.384; in assay [22], -0.471; in assay [2], -0.16; in [23], -0.392. Also, the “glycan array binding signal (z-score)” value is -0.474 in assay [24]; -0.021 in [25]; 4.11 in assay [26]; -0.18 in assay [27]; 9.99 in assay [28]; -0.044 in assay [29]. In addition, the “glycan array binding signal (z-score)” value was 0.004 in [30]; -0.241 in assay [31]; -0.259 in [32]; -0.294 in [33]; -0.324 in assay [34]; -0.03 in assay [16]. The “glycan array binding signal (z-score)” value was 7.53 in [35], -0.211 in assay [18], 0.06 in assay [36] and 5.28 in [37].

B3: FBG4 (Homo sapiens), Q96EF6 (protein)
chain: MGARLSRRRLPADPSLALDALPPELLVQVLSHVPPRSLVTRCRPVCRAWRDIVDGPTVWLLQLARDRSAEGRALYAVAQRCLPSNEDKEEFPLCALARYCLRAPFGRNLIFNSCGEQGFRGWEVEHGGNGWAIEKNLTPVPGAPSQTCFVTSFEWCSKRQLVDLVMEGVWQELLDSAQIEICVADWWGARENCGCVYQLRVRLLDVYEKEVVKFSASPDPVLQWTERGCRQVSHVFTNFGKGIRYVSFEQYGRDVSSWVGHYGALVTHSSVRVRIRLS
As to B3, the “glycan array binding signal (z-score)” value in assay [1] is -0.263; in assay [38] it was -0.475; in assay [39] it was -0.408; in assay [40], -0.259; in assay [41], -0.495; in assay [42] it was 1.59. The “glycan array binding signal (z-score)” value is -0.536 in assay [22]; -0.307 in [43]; 0.176 in [44]; 2.36 in assay [7]; 0.201 in assay [45]; 2.01 in assay [8]. Also, the “glycan array binding signal (z-score)” value is 6.42 in assay [10]; 3.24 in assay [11]; -0.171 in assay [46]; 0.332 in assay [47]; 1.31 in assay [48]; 0.275 in [49]. In addition, the “glycan array binding signal (z-score)” value is -0.448 in [32]; -0.559 in [50]; -0.49 in [51]; -0.301 in assay [52]; 0.103 in assay [53]; -0.522 in assay [54]. Besides, the entries for the “glycan array binding signal (z-score)” value in [55], in [56] and in assay [57] were -0.41, -0.266 and -0.432, respectively.
